Shown are actives, neighbours in structure and some others; about 0.83% of the full set was active somewhere.
NR5A2 inv ag: LRH-1 (NR5A2) inverse agonists, primary screen, cell-based, luminescence, HEK293T, StAR-luciferase reporter; 0.13% of 360,000 active; inhibition, % at 3.6 µM; LRH-1 transfected, 24 h; AID 602396, 2012;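 active means inhibition above the mean inhibition of all tested compounds plus 3 SD, cut at about 73% in these data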;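 further: 0% = DMSO wells and 100% = reporter-only cells lacking LRH-1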
Target sequence (O00482 whole entry, looked up): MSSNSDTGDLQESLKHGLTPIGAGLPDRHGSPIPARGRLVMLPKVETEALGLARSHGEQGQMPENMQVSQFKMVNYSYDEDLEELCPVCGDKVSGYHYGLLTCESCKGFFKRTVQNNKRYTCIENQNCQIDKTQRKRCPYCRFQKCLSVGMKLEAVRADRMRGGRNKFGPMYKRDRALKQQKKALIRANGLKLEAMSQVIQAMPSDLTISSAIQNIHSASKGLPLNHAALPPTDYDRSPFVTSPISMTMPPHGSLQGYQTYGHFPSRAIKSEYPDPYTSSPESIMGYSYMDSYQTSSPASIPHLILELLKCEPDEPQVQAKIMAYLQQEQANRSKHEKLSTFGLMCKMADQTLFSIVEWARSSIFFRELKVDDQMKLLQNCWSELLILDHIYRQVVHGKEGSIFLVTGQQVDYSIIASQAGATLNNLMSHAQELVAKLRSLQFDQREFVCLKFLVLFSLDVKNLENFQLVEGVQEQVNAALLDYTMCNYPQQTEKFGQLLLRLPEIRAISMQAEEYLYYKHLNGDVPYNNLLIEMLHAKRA
NCOA3 inh: SRC3 coactivator transcriptional activity inhibitors, primary screen, cell-based, luminescence | Nuclear receptor coactivator 3 (Homo sapiens), Q9Y6Q9 | HEK293 GAL4-SRC3 luciferase reporter | inhibition, % at 3.6 µM | 0.17% of 360,000 active | AID 588352, 2011;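 active means inhibition above a per-campaign cutoff, the mean of all compounds plus 3 SD, cut at about 60% in these data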;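 further: 0% = DMSO-treated cells and 100% = gossypol-treated cells at 36 µM; higher means less SRC3-driven luciferase light from the GAL4 reporter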
COUP-TFII inh: NR2F2 transcriptional activity inhibitors, primary screen, cell-based, luciferase reporter, HEK293T, luminescence; 0.7% of 370,000 active; AID 686940, 2013; HEK293T NGFI-A luciferase reporter; inhibition, % at 8.6 µM;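 active means inhibition above a per-plate cutoff, mean inhibition of test wells between control levels plus 3 SD, cut at about 38% in these data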;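 further: cells cotransfected with COUP-TFII expression vector driving the NGFI-A reporter; 0% = median of COUP-TF2 test wells and 100% = reporter-only cells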
SRC1 inh: SRC1 coactivator transcriptional activity inhibitors, primary screen, cell-based, luminescence | 0.12% of 360,000 active | inhibition, % at 3.6 µM | Nuclear receptor coactivator 1 (Homo sapiens), Q15788 | AID 588354, 2011 | HEK293 GAL4-SRC1 luciferase reporter;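 active means inhibition above the campaign mean plus 3 SD, with each screening campaign given its own cutoff, cut at about 60% in these data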;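 further: 0% = DMSO treated cells and 100% = gossypol at 36 µM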
NCOA2 inhibitor: inhibition of GAL4-SRC2 driven luciferase reporter, primary screen, SRC2 inhibitor project, cell-based, luminescence | HEK293 GAL4-SRC2 luciferase reporter | Nuclear receptor coactivator 2 (Homo sapiens), Q15596 | 0.17% of 370,000 active | inhibition, % at 9 µM;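 active means inhibition above the mean inhibition of all tested compounds plus 3 SD, set per campaign, cut at about 52% in these data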;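 further: 0% = DMSO treated cells and 100% = cells given Gossypol at 36 µM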
* hit, by the source's call; . = not tested or not shown.

SMILES	NR5A2 inv ag	NCOA3 inh	COUP-TFII inh	SRC1 inh	NCOA2 inhibitor
O=C(O)C1CCCCC1C(=O)Nc1ccc2c(c1)OCCO2 (stereo unspecified)	63	49	26	43	55*
Cn1c(/C(C#N)=C/c2ccc(-c3ccc(S(N)(=O)=O)cc3)o2)nc2ccccc21	-15	68*	-17	38	-16
Cc1cc(C)cc(NC(=O)NC2CCN(S(=O)(=O)c3ccc(F)cc3)CC2)c1	.	.	-11	.	1
C=CCn1c(SCC(=O)O)nnc1-c1ccco1	.	.	-3	.	-18
CCC(C)Nc1nc2c(c(=O)n(C)c(=O)n2C)n1Cc1ccc(Cl)cc1 (stereo unspecified)	7	-1	3	6	-9
COc1ccc(CNC(=O)COC(=O)c2cc(-c3ccc(Cl)s3)nc3ccccc23)cc1	-19	83*	8	-23	4
O=C(Nc1ccc(Cl)c(C(F)(F)F)c1)c1ccncc1	0	10	9	-8	-1
Cc1cccc(C)c1NC(=O)[C@@H]1CC(=O)O[C@@H]1c1ccccc1	.	.	-9	.	0
CC(C)Oc1cccc(-c2n[nH]c(=S)n2N=Cc2ccc(O)cc2O)c1	.	.	12	.	-8
Cc1n[nH]c(C)c1S(=O)(=O)NCCc1cccc(F)c1	.	.	7	.	-28
O=C(Cc1c[nH]c2ccccc12)Nc1ccc(Nc2cccnc2)c(-c2ccc(Cl)c(Cl)c2)c1	.	.	1	.	-5
Cc1cc(/C=C\c2ccc3cc(N(C)C)ccc3[n+]2C)c(C)n1-c1ccccc1	77*	77*	.	53	.
COc1cc(OC)cc(-c2csc(N3CCC(C(N)=O)CC3)n2)c1	.	.	2	.	.
COC(C(=O)C(O)C(C)O)C1Cc2cc3cc(OC4CC(OC5CC(O)C(O)C(C)O5)C(O)C(C)O4)c(C)c(O)c3c(O)c2C(=O)C1OC1CC(OC2CC(OC3CC(O)C(OC)C(C)O3)C(O)C(C)O2)C(O)C(C)O1 (stereo unspecified)	98*	86*	-11	75*	32
Cc1ccc(NC(=O)c2cc3ccccc3oc2=O)cc1S(=O)(=O)N(C)C	75*	85*	.	85*	.
O=S(=O)(N[C@H]1CCCC[C@@H]1N1CCOCC1)c1ccc(Cl)cc1	.	.	-9	.	.
Nn1c(SCc2cccc3ccccc23)nnc1-c1cc(-c2ccc(Cl)cc2)n[nH]1	.	.	15	.	14
Cc1ccc(-n2c(SCC(=O)Nc3ccccc3-c3ccccc3)nnc2-c2cccs2)cc1	.	.	-8	.	18
O=C(NCc1ccc(C(F)(F)F)cc1)c1ccc(-c2ccc(F)c(F)c2)c2ccoc12	10	7	-2	-11	6
COC(=O)C1CN(C2CCCC2)CCS(=O)(=O)N1Cc1cn(Cc2ccc(OC)cc2)nn1 (stereo unspecified)	.	.	-9	.	15
COc1ccc(N=C(NN)c2ccc3ccccc3n2)cc1	77*	46	75*	54	63*
Cc1cc(-c2n[nH]c(=S)n2N=Cc2c3ccccc3cc3ccccc23)n[nH]1	.	.	-18	.	-24
Cn1c2c(c(=O)n(C)c1=O)C(C(F)(F)F)(C(F)(F)F)N=C(c1ccc(Cl)cc1)N2	98*	77*	.	75*	.
CN(c1ncnc(N)c1[N+](=O)[O-])C1CCCCC1	51	63*	27	71*	57*
Oc1ccc(Nc2nc(N3CCCC3)c3ccccc3n2)cc1	8	52	9	47	-100
SMILES	NR5A2 inv ag	NCOA3 inh	COUP-TFII inh	SRC1 inh	NCOA2 inhibitor
COC(=O)C1=C(CN2CCCc3ccccc32)NC(=O)NC1c1ccc(F)cc1 (stereo unspecified)	91*	84*	96*	87*	85*
Cc1ccc(S(=O)(=O)/C(=C/Cl)NC(=O)c2ccccc2)cc1	49	52	30	15	61*
COC(=O)[C@]12C[C@H](CC(=O)N3CCN(C(=O)C4CC4)CC3)C(=O)N(Cc3ccco3)C1=C[C@H](C(C)(C)C)O[C@@H]2C	.	.	8	.	15
O=C(N/N=C/c1cc(Cl)ccc1O)C(=O)Nc1ccccc1OC(F)(F)C(F)F	-13	68*	18	37	-2
C[C@H]1O[C@@H](n2c3ccc(Cl)cc3c3ccc4c5cc(Cl)ccc5[nH]c4c32)[C@H](O)[C@H](O)[C@H]1O	.	.	-12	.	-7
COc1cccc(C(NC(C)=O)c2ccc3cccnc3c2O)c1 (stereo unspecified)	76*	26	-11	20	26
COc1cccc2c1C(=O)c1c(O)c3c(c(O)c1C2=O)C[C@@](O)(C(=O)CO)C[C@@H]3OC1CC(N)C(O)C(C)O1 (stereo partly specified)	78*	-14	-21	47	-274
N=c1c2c(-c3ccccc3)c(-c3ccccc3)n(Cc3ccccc3)c2ncn1CCCn1ccnc1	40	67*	14	50	-32
CC(=O)Nc1cccc(-c2cc(NC(C)=O)c3ncc(-c4ccc(F)cc4)n3c2)c1	36	2	-15	9	54*
O=C(Nc1ccc(F)cc1)OCc1cn(Cc2ccc(F)c(F)c2)nn1	.	.	0	.	8
Cc1ccc2[nH]c3c(c2c1)CCCC3NC(=O)CCl (stereo unspecified)	89*	77*	.	77*	.
O=C1/C(=C/c2cccnc2)CCC/C1=C\c1cccnc1	.	.	91*	.	74*
O=C(Nc1ccc(OC(F)(F)F)cc1)Nc1cccc([N+](=O)[O-])c1	29	62*	-6	-2	-5
c1ccc2c(-c3ccc4nncn4c3)cncc2c1	39	62*	13	64*	55*
O=C(CSc1nnnn1C1CC1)N1CCN(c2cccc(Cl)c2)CC1	-8	-16	27	7	20
COC(=O)[C@]12C[C@H](CC(=O)N3CCCCC3)C(=O)N(Cc3ccc(Cl)cc3Cl)C1=C[C@H](C(C)(C)C)O[C@@H]2C	.	.	-7	.	-7
Cc1ccc(-c2cc(C(=O)NCCCN3CCOCC3)no2)cc1	18	21	18	26	56*
Nc1nc(NCc2ccco2)nc(N2CCCC2)c1[N+](=O)[O-]	-14	12	4	8	-2
C=C(NC(=O)C(=C)NC(=O)c1csc(C2=NC3c4csc(n4)C4NC(=O)c5csc(n5)C(C(C)(O)C(C)O)NC(=O)C5CSC(=N5)/C(=C/C)NC(=O)C(C(C)O)NC(=O)c5csc(n5)C3(CC2)NC(=O)C(C)NC(=O)C(=C)NC(=O)C(=C)NC(=O)C(C(C)C)NC2C=Cc3c(C(C)O)cc(nc3C2O)C(=O)OC4C)n1)C(N)=O (stereo unspecified)	-29	-44	42*	-90	12
Cc1onc(-c2ccccc2)c1C(=O)NC(=S)NNC(=O)c1ccccc1O	90*	76*	26	64*	16
CC(C)CCN(C)C1CCN(C(=O)Nc2ccc(Cl)cc2)CC1	.	.	-10	.	2
O=C(NCCc1c[nH]c2ccccc12)c1ccc([N+](=O)[O-])o1	55	2	28	22	52*
Cc1nc2cc(-c3ccccc3)sc2c(=O)n1N	-62	1	25	-16	49
CCC(=O)Nc1ccc(NC(=S)NC(=O)c2oc3ccccc3c2C)cc1	-4	0	4	11	-4
OCC1OC(n2ccc3c2ncn2ncnc32)C(O)C1O (stereo unspecified)	65	53	15	62*	37
SMILES	NR5A2 inv ag	NCOA3 inh	COUP-TFII inh	SRC1 inh	NCOA2 inhibitor
CC(C)(C)OC(=O)N1CCN(c2ccc(CNC(=O)c3ccc(Cl)cc3)cc2)CC1	29	9	39*	-5	17
CCn1c(C)cc(C(=O)COC(=O)c2ccccc2[N+](=O)[O-])c1C	95*	93*	.	93*	.
NC(=S)NN=Cc1nccc2ccccc12	78*	79*	-41	79*	4
CC[C@@H](OP(=O)(O)[C@@H](C)N)C(=O)O	.	.	-6	.	2
CCOc1ccc(-c2nc(CSCC(=O)NC3CCN(Cc4ccccc4)CC3)c(C)o2)cc1	23	1	37	-6	41
COc1ccc(S(=O)(=O)Nc2ccc3c(c2)OCO3)cc1OC	1	4	-6	-12	-14

Compound activity (PubChem)
